Data taken from PMC7862700, “An all-to-all approach to the identification of sequence-specific readers for epigenetic DNA modifications on cytosine”.

What was measured:
Assay in all cases: DAPPL (digital affinity profiling via proximity ligation, sequencing); 10 mM Tris-HCl pH 7.5, 50 mM NaCl, 1 mM DTT, 4% glycerol, room temperature, 30 min; GST-TFs on glutathione beads, 16-mer random dsDNA library, 0.1% formaldehyde crosslink after washing; high values mean tight binding
FLI1 = molecular target: T1, FLI1 (Homo sapiens, UniProt Q01543 1-452); settings: protein: recombinant; tags: N-terminal GST; dsDNA, one strand shown
T1 sequence: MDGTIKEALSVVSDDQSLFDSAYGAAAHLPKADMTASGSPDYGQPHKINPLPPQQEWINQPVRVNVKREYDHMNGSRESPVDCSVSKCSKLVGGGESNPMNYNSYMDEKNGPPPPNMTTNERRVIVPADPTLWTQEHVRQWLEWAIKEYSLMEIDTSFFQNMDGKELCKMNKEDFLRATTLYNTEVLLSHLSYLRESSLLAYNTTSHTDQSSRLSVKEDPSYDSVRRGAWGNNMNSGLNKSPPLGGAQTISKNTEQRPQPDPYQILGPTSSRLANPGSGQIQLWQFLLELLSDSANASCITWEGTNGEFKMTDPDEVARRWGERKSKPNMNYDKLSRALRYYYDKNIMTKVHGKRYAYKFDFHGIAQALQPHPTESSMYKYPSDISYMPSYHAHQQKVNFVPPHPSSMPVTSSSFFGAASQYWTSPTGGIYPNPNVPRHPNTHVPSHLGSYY
Method in brief: (§1)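 Binding signal is given per hexamer as its read frequency for a factor divided by its frequency in the tag-only sample. GST-fused human transcription factors were expressed in yeast, captured on glutathione beads, barcoded with DNA and pooled with that sample, then incubated with 200 nmole of a 16-mer random double-stranded DNA library in Tris/NaCl/DTT/glycerol buffer for 30 min at room temperature. The pools were then washed, crosslinked, proximity-ligated, amplified by PCR and sequenced on an Illumina NextSeq500.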

ELK1 = molecular target: T2, ELK1 (Homo sapiens, UniProt P19419 1-428); settings: protein: recombinant; tags: N-terminal GST; dsDNA, one strand shown
T2 sequence: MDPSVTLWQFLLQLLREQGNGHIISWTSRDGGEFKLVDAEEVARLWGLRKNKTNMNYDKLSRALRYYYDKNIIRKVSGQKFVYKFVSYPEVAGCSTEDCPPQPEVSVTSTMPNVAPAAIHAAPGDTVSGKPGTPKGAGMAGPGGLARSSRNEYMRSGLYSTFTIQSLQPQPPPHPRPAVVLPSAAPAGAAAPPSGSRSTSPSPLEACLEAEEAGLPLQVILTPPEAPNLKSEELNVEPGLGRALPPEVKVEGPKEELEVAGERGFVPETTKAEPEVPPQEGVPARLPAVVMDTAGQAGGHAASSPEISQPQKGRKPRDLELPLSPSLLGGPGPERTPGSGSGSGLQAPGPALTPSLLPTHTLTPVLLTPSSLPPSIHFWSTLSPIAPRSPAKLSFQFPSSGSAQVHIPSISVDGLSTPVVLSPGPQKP
Method in brief: as §1

GABPA = molecular target: T3, GABPA (Homo sapiens, UniProt Q06546 1-454); settings: protein: recombinant; tags: N-terminal GST; dsDNA, one strand shown
T3 sequence: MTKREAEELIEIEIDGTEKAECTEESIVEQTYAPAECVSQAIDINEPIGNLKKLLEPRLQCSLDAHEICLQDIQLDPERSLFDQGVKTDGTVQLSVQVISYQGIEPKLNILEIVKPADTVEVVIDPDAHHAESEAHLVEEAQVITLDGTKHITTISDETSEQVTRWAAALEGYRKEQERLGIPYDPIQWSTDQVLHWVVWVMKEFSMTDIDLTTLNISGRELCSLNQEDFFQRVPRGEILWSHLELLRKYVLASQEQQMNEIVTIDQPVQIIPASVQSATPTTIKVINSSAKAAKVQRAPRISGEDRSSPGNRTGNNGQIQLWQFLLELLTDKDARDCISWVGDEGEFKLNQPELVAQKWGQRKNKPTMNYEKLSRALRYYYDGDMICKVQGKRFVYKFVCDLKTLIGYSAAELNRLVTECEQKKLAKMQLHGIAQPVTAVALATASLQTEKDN
Method in brief: as §1

ERG = molecular target: T4, ERG (Homo sapiens, UniProt P11308 1-479); settings: protein: recombinant; tags: N-terminal GST; dsDNA, one strand shown
T4 sequence: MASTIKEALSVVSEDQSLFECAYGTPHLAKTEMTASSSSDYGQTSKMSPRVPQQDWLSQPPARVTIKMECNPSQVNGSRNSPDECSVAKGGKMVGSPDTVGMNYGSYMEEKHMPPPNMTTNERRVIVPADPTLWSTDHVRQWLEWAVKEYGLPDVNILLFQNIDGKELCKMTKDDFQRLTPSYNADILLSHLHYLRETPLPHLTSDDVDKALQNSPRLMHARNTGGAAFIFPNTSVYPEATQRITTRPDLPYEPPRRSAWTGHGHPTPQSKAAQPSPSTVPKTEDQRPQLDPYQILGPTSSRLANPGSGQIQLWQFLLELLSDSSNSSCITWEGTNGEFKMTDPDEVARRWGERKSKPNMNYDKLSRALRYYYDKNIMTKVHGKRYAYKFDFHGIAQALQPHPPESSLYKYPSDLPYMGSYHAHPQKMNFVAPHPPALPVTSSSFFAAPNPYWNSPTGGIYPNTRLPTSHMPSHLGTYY
Method in brief: as §1

ELF1 = ELF1 (Homo sapiens, UniProt P32519 1-619); settings: protein: recombinant; tags: N-terminal GST; dsDNA, one strand shown
ELF1, sequence (P32519 whole entry): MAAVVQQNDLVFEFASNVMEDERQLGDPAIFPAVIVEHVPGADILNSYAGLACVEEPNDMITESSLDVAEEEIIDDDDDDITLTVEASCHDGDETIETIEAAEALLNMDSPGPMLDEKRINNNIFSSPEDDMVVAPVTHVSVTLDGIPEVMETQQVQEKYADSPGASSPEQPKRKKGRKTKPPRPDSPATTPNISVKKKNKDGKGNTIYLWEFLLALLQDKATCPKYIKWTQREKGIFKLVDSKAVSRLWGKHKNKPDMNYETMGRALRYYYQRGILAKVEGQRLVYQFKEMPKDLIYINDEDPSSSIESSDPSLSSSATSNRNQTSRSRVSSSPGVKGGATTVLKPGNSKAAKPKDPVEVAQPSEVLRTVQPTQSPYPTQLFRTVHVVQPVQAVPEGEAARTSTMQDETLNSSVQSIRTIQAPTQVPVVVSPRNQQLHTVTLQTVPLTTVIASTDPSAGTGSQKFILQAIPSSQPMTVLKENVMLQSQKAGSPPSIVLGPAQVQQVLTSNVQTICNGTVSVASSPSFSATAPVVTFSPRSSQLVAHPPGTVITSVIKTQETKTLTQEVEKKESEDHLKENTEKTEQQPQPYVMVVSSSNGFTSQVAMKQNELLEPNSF
Method in brief: as §1

EHF = molecular target: T5, EHF (Homo sapiens, UniProt Q9NZC4 1-300); settings: protein: recombinant; tags: N-terminal GST; dsDNA, one strand shown
T5 sequence: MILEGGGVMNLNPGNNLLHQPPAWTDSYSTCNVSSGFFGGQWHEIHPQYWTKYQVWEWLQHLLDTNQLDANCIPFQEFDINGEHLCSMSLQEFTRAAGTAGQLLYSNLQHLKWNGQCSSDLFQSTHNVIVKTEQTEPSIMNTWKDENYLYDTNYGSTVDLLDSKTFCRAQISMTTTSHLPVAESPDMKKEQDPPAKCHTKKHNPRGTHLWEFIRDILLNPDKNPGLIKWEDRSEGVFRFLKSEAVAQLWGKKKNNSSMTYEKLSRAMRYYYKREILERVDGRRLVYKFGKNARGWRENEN
Method in brief: as §1

SPI1 = SPI1 (Homo sapiens, UniProt P17947 1-270); settings: protein: recombinant; tags: N-terminal GST; dsDNA, one strand shown
Method in brief: as §1

SPIB = SPIB (Homo sapiens, UniProt Q01892 1-262); settings: protein: recombinant; tags: N-terminal GST; dsDNA, one strand shown
SPIB, sequence (Q01892 whole entry): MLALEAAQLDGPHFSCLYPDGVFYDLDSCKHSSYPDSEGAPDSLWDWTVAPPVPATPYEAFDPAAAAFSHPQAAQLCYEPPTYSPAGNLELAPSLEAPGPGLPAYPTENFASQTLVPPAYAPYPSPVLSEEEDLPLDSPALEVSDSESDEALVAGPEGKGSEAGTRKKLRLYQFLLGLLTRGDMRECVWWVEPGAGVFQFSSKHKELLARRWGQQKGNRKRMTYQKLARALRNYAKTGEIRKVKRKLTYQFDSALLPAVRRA
Method in brief: as §1

ELK3 = molecular target: T6, ELK3 (Homo sapiens, UniProt P41970 1-407); settings: protein: recombinant; tags: N-terminal GST; dsDNA, one strand shown
T6 sequence: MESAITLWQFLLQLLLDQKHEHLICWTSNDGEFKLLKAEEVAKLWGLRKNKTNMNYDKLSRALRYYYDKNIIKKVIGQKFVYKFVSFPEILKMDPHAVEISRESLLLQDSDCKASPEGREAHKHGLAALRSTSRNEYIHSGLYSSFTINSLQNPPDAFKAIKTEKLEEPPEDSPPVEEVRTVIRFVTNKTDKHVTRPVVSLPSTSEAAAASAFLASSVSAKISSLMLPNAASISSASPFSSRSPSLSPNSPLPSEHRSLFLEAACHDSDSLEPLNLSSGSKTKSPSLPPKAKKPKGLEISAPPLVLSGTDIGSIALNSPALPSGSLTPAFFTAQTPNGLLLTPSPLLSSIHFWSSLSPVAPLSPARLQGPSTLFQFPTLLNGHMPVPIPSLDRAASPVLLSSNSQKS
Method in brief: as §1

FEV = molecular target: T7, FEV (Homo sapiens, UniProt Q99581 1-238); settings: protein: recombinant; tags: N-terminal GST; dsDNA, one strand shown
T7 sequence: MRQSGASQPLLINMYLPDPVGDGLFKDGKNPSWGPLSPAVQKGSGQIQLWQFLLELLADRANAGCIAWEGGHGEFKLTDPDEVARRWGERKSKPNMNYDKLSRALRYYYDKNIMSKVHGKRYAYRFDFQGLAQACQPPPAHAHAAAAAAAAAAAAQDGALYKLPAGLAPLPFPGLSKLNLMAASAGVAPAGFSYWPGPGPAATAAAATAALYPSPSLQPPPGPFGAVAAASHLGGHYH
Method in brief: as §1

ETV5 = ETV5 (Homo sapiens, UniProt P41161 1-510); settings: protein: recombinant; tags: N-terminal GST; dsDNA, one strand shown
ETV5, sequence (P41161 whole entry): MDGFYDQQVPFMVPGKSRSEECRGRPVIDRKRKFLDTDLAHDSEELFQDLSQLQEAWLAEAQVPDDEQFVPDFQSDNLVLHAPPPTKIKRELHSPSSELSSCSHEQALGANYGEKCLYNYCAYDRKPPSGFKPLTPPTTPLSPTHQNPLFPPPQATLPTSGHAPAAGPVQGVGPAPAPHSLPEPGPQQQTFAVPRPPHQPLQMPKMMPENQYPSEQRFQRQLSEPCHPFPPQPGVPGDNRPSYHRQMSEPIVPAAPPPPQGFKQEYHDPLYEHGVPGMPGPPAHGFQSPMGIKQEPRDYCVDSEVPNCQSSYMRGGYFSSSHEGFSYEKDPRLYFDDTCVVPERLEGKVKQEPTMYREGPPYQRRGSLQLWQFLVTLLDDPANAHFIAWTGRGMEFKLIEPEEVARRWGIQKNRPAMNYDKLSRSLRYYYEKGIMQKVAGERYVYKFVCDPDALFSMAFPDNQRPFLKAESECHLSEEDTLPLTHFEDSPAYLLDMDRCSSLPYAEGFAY
Method in brief: as §1

HSF1 = HSF1 (Homo sapiens, UniProt Q00613 1-529); settings: protein: recombinant; tags: N-terminal GST; chain copies: 3; dsDNA, one strand shown
HSF1, sequence (Q00613 whole entry): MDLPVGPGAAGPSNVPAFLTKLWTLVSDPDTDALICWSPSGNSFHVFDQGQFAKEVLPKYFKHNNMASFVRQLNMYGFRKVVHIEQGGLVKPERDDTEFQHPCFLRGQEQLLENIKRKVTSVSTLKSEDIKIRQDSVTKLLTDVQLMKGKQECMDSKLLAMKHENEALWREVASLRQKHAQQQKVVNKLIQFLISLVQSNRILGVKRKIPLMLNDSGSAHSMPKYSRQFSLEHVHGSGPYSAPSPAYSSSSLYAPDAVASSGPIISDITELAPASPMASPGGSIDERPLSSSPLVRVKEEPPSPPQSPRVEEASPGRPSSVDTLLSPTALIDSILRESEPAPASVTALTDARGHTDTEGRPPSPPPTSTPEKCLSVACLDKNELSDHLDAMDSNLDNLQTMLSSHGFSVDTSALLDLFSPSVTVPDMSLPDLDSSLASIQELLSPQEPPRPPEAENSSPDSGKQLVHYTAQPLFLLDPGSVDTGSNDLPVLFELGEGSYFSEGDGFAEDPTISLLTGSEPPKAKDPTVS
Method in brief: as §1

SPIC = molecular target: T8, SPIC (Homo sapiens, UniProt Q8N5J4 1-248); settings: protein: recombinant; tags: N-terminal GST; dsDNA, one strand shown
T8 sequence: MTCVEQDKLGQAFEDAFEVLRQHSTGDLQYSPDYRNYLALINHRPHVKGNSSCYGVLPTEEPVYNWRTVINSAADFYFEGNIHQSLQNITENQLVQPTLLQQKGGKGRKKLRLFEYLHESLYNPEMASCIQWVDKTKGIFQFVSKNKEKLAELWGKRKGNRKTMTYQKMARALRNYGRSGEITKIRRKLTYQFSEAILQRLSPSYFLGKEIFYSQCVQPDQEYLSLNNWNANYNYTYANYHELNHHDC
Method in brief: as §1

ELF4 = ELF4 (Homo sapiens, UniProt Q99607 1-663); settings: protein: recombinant; tags: N-terminal GST; dsDNA, one strand shown
ELF4, sequence (Q99607 whole entry): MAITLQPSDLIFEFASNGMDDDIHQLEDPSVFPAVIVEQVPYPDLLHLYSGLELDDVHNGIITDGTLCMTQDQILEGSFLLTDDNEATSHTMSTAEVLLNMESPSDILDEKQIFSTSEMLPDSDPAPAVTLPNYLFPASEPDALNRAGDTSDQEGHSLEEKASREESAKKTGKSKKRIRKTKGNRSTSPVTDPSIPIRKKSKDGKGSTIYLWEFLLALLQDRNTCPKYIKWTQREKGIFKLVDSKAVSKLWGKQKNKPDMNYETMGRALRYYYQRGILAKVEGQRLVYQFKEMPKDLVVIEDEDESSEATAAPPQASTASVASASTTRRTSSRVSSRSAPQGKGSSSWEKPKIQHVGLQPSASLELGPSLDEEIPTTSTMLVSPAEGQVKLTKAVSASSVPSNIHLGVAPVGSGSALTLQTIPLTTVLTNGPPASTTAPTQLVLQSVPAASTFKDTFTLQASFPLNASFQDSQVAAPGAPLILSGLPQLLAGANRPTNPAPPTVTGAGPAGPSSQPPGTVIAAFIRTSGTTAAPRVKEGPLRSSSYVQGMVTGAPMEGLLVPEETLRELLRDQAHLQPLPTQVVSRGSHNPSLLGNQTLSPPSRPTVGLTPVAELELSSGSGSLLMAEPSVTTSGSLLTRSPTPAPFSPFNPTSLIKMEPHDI
Method in brief: as §1

ELK4 = molecular target: T9, ELK4 (Homo sapiens, UniProt P28324-2 1-405); settings: protein: recombinant; tags: N-terminal GST; dsDNA, one strand shown
T9 sequence: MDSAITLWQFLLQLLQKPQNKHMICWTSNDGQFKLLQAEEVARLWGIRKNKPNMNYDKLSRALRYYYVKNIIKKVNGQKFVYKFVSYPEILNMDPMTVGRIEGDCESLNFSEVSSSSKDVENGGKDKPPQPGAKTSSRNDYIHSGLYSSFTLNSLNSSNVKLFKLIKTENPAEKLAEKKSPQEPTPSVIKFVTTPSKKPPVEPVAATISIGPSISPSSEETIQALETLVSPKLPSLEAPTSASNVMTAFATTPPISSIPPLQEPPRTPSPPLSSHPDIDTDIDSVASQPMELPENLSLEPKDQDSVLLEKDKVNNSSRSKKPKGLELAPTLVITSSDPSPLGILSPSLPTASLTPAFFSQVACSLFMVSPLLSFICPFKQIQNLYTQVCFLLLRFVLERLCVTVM
Method in brief: as §1

ETV2 = molecular target: T10, ETV2 (Homo sapiens, UniProt O00321 1-342); settings: protein: recombinant; tags: N-terminal GST; dsDNA, one strand shown
T10 sequence: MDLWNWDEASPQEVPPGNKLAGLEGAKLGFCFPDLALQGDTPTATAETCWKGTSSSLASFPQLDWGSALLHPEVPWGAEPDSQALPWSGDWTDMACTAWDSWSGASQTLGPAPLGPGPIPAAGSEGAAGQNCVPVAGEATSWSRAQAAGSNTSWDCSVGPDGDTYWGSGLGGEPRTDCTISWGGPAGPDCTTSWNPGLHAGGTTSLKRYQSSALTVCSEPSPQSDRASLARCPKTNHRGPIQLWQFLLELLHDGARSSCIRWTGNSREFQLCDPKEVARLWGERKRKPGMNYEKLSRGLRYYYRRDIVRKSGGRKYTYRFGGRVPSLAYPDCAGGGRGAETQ
Method in brief: as §1

ELF3 = molecular target: T11, ELF3 (Homo sapiens, UniProt P78545 1-371); settings: protein: recombinant; tags: N-terminal GST; dsDNA, one strand shown
T11 sequence: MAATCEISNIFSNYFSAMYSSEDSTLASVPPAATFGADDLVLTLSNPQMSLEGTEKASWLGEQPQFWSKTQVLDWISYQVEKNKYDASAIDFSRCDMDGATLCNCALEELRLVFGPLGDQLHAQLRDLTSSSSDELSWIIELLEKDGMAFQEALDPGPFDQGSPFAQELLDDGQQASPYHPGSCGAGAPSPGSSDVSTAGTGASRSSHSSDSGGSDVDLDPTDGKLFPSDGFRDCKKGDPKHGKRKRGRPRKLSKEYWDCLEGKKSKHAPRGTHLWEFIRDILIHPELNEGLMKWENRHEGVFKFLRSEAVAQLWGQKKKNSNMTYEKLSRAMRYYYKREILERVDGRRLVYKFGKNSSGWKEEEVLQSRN
Method in brief: as §1

CRX = CRX (Homo sapiens, UniProt O43186 1-299); settings: protein: recombinant; tags: N-terminal GST; dsDNA, one strand shown
CRX, sequence (O43186 whole entry): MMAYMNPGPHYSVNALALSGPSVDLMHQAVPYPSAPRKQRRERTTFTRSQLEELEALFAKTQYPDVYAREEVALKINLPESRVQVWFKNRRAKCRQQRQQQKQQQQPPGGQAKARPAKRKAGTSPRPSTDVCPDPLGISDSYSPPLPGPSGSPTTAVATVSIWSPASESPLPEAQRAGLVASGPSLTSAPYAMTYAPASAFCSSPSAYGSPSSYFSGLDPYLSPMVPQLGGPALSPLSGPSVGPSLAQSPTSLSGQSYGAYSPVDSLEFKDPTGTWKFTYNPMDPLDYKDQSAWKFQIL
Method in brief: as §1

ETV1 = ETV1 (Homo sapiens, UniProt P50549 1-477); settings: protein: recombinant; tags: N-terminal GST; dsDNA, one strand shown
ETV1, sequence (P50549 whole entry): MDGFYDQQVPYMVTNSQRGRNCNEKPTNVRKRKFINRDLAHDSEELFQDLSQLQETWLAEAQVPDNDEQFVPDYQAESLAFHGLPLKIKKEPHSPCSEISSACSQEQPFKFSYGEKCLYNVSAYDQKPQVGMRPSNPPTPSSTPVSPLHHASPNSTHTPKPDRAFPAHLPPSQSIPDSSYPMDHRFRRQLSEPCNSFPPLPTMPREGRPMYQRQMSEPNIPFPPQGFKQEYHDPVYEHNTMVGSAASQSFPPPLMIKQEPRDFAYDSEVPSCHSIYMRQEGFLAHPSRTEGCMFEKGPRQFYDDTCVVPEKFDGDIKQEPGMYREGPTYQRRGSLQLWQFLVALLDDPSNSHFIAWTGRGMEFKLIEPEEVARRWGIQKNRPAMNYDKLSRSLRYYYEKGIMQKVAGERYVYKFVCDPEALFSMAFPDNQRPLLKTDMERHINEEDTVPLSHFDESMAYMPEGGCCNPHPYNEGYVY
Method in brief: as §1

CTTTGT was tested, and the binding signal (FLI1) was 1.34 fold enrichment (6-mer frequency, TF over GST control), the binding signal (ELK1) was 1.3 fold enrichment (6-mer frequency, TF over GST control) and the binding signal (GABPA) was 1.2 fold enrichment (6-mer frequency, TF over GST control). The binding signal (ERG) was 1.27 fold enrichment (6-mer frequency, TF over GST control), the binding signal (ELF1) was 1.36 fold enrichment (6-mer frequency, TF over GST control) and the binding signal (EHF) was 1.48 fold enrichment (6-mer frequency, TF over GST control). The binding signal (SPI1) was 1.36 fold enrichment (6-mer frequency, TF over GST control), the binding signal (SPIB) was 1.22 fold enrichment (6-mer frequency, TF over GST control) and the binding signal (ELK3) was 1.29 fold enrichment (6-mer frequency, TF over GST control). For the same sequence, the binding signal (FEV) was 1.28 fold enrichment (6-mer frequency, TF over GST control), the binding signal (ETV5) was 1.3 fold enrichment (6-mer frequency, TF over GST control) and the binding signal (HSF1) was 1.22 fold enrichment (6-mer frequency, TF over GST control). The binding signal (SPIC) was 1.21 fold enrichment (6-mer frequency, TF over GST control), the binding signal (ELF4) was 1.29 fold enrichment (6-mer frequency, TF over GST control) and the binding signal (ELK4) was 1.43 fold enrichment (6-mer frequency, TF over GST control). For the same sequence, the binding signal (ETV2) was 1.03 fold enrichment (6-mer frequency, TF over GST control), the binding signal (ELF3) was 1.23 fold enrichment (6-mer frequency, TF over GST control) and the binding signal (CRX) was 1.38 fold enrichment (6-mer frequency, TF over GST control). For the same sequence, the binding signal (ETV1) was 1.25 fold enrichment (6-mer frequency, TF over GST control).
